Test systems include T-47D breast; BT-549 breast; MDA-MB-435 melanoma; SW-620 colon; MCF7 breast; HCT-116 colon; HCC-2998 colon; KM12 colon.
Test in all cases: NCI-60 one-dose screen, 48 h (100 = growth as untreated, 0 = no growth, -100 = all killed)
Common to all, as to conditions: 10 µM unless noted

Where “and” joins values, the source holds several entries; their conditions need not be identical. Equal values may be shown once. This is part of a sample that, as a whole, favours compounds with a hit. Of some 83,000 tested, about 20% had one in any assay.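 Step 1: grow cells in 96-well plates. Step 2: add test compound at a single concentration. Step 3: incubate 48 h. Step 4: record percent growth.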 Calls of active or inactive are those of the source. How the source made its calls: active means growth percent below 10; inactive means the rest.

In the case of `O=[N+]([O-])c1ccc(S(=O)Cc2ccccc2)c([N+](=O)[O-])c1` (stereo not given), the growth in the assay on T-47D breast is 29.7% (inactive) and -21.4% (active); in the assay with BT-549 breast, 66.3% (inactive) and 67.5% (inactive); in the assay with MDA-MB-435 melanoma, 76.2% (inactive) and 78% (inactive); with SW-620 colon, -71.3% (active) and -38.1% (active); in the assay with MCF7 breast, 41.1% (inactive) and 5.89% (active); in the assay with HCT-116 colon, -88.5% (active) and -82.3% (active). For the same compound, the growth with HCC-2998 colon is 97.2% (inactive) and 97.5% (inactive); in the assay with KM12 colon, 77.1% (inactive) and 101% (inactive).

In the case of `COc1ccc(S(=O)(=O)Nc2cc(Sc3cccc4cccnc34)c(O)c3ccccc23)cc1`, the growth with T-47D breast is -30.9% (active); in the assay on BT-549 breast it was 27.7% (inactive); in the assay with MDA-MB-435 melanoma, 16.4% (inactive); in the assay with SW-620 colon, -59.2% (active); with MCF7 breast, -50.5% (active); in the assay with HCT-116 colon, -36.8% (active). Further, the growth in the assay on HCC-2998 colon is 38.6% (inactive); in the assay with KM12 colon it was 20.3% (inactive).

Take `COc1ccc(CN2CCc3c(Cl)nc(N)nc3C2=O)c(OC)c1`: the growth in the assay on T-47D breast was 12.8% [100 µM] (inactive); with BT-549 breast it was -20.3% [100 µM] (active); in the assay with MDA-MB-435 melanoma, 1.81% [100 µM] (active); with SW-620 colon, -46.8% [100 µM] (active); in the assay on MCF7 breast it was 6.65% [100 µM] (active); in the assay on HCT-116 colon, -72.7% [100 µM] (active). The values for the growth in the assay with HCC-2998 colon and in the assay with KM12 colon were -85.9% [100 µM] (active) and 11.1% [100 µM] (inactive), respectively.

As for `Cc1ccc(-c2nc3nc(-c4ccccc4)nc(N4CCN(S(=O)(=O)c5ccccc5)CC4)c3o2)cc1`, the growth with T-47D breast was 94.5% (inactive); in the assay with BT-549 breast it was 64.5% (inactive); in the assay with MDA-MB-435 melanoma, 95.7% (inactive); in the assay on SW-620 colon, 92.9% (inactive); in the assay on MCF7 breast it was 92.7% (inactive); in the assay with HCT-116 colon, 65.2% (inactive). The growth in the assay on HCC-2998 colon is 102% (inactive); in the assay with KM12 colon, 104% (inactive).

On to `Brc1ccc(/C=C(/C2=NCCN2)n2ccc3ccccc32)cc1`, for which the growth in the assay on T-47D breast is 53.1% (inactive); in the assay with BT-549 breast, 80.3% (inactive); with MDA-MB-435 melanoma, 58.2% (inactive); in the assay with SW-620 colon, 71.8% (inactive); in the assay on MCF7 breast, 30.2% (inactive); in the assay on HCT-116 colon it was 52.9% (inactive). The growth in the assay with HCC-2998 colon is 48.5% (inactive); in the assay on KM12 colon, 80.4% (inactive).

Take `Clc1ccc2c(c1)N(c1ncnc3ccc(-c4cnc5[nH]ccc5c4)cc13)CC2`: the growth in the assay with T-47D breast is -15% (active); with BT-549 breast it was 20.1% (inactive); in the assay on MDA-MB-435 melanoma, -42.1% (active); in the assay on SW-620 colon, 24.5% (inactive); in the assay on MCF7 breast it was 6.81% (active); in the assay with HCT-116 colon, 16.6% (inactive). The growth in the assay with HCC-2998 colon was 43.7% (inactive); in the assay with KM12 colon, 19.9% (inactive).

Turning to `N#Cc1ccccc1OCC(=O)Nc1nc2c(s1)COc1ccccc1-2`, the growth was 86.2% (inactive) with T-47D breast; 122% (inactive) in the assay on BT-549 breast; 104% (inactive) in the assay on MDA-MB-435 melanoma; 103% (inactive) in the assay on SW-620 colon; 91.4% (inactive) in the assay with MCF7 breast; 102% (inactive) in the assay with HCT-116 colon. Further, the growth in the assay on HCC-2998 colon was 103% (inactive); with KM12 colon it was 105% (inactive).

Turning to `CC/C(=C(/c1ccc(Cl)cc1)c1ccc(OCCN2CCOCC2)cc1)c1ccccc1`, the growth in the assay on T-47D breast was 71.7% (inactive); with BT-549 breast, 117% (inactive); in the assay on MDA-MB-435 melanoma it was 94.8% (inactive); with SW-620 colon, 83.7% (inactive); in the assay on MCF7 breast it was 86.2% (inactive); in the assay with HCT-116 colon, 77.6% (inactive). In addition, the growth is 99.8% (inactive) in the assay on HCC-2998 colon and 96.6% (inactive) in the assay with KM12 colon.

Consider `N=c1c2c(-c3ccccc3)c(-c3ccccc3)oc2ncn1NC(=O)c1cccnc1`, for which the growth in the assay with T-47D breast was 96.2% (inactive); with BT-549 breast it was 103% (inactive); in the assay on MDA-MB-435 melanoma, 104% (inactive); in the assay on SW-620 colon, 106% (inactive); in the assay on MCF7 breast it was 98.5% (inactive); with HCT-116 colon, 96.1% (inactive). The growth is 118% (inactive) in the assay with HCC-2998 colon and 95.6% (inactive) with KM12 colon.

Turning to `COc1ccc(-c2ccc(-c3ccc(C(=N)N)cn3)o2)cc1Cl`, the growth in the assay with T-47D breast was 31.1% (inactive); in the assay with BT-549 breast, 57.8% (inactive); in the assay on MDA-MB-435 melanoma it was -69.4% (active); in the assay on SW-620 colon, -50.3% (active); in the assay on MCF7 breast it was -31.1% (active); in the assay with HCT-116 colon it was 0.389% (active). The growth in the assay with HCC-2998 colon is 67.5% (inactive); in the assay with KM12 colon it was 16.4% (inactive).

With `COC(=O)N/N=C/c1c[n+]([O-])c2ccccc2[n+]1[O-]`, the growth was 20.4% (inactive) in the assay with T-47D breast; 108% (inactive) in the assay on BT-549 breast; 96.4% (inactive) with MDA-MB-435 melanoma; 103% (inactive) with SW-620 colon; 93.6% (inactive) in the assay on MCF7 breast; 104% (inactive) in the assay on HCT-116 colon. Moreover, the figures for the growth in the assay with HCC-2998 colon and in the assay on KM12 colon were 104% (inactive) and 103% (inactive), respectively.

`CCCCCCNC(=O)Oc1ccc(/C(=C(/CC)Cc2ccccc2)c2ccc(OCCCN(C)C)cc2)cc1`: the growth was 54.4% (inactive) in the assay with T-47D breast; 82.8% (inactive) in the assay with BT-549 breast; 87.8% (inactive) in the assay with MDA-MB-435 melanoma; 59.6% (inactive) with SW-620 colon; 22.9% (inactive) with MCF7 breast; 39.8% (inactive) with HCT-116 colon. In addition, the growth in the assay on HCC-2998 colon is 24.1% (inactive); in the assay on KM12 colon, 82.4% (inactive).

For the compound `OB(O)c1ccsc1-c1nc2ccc3[nH]ncc3c2c2c1CCCC2`, the growth was 53.5% (inactive) in the assay on T-47D breast; 47.1% (inactive) in the assay on BT-549 breast; 27% (inactive) in the assay with MDA-MB-435 melanoma; 22.7% (inactive) in the assay on SW-620 colon; 49.3% (inactive) in the assay with MCF7 breast; 26.4% (inactive) in the assay on HCT-116 colon. Further, the figures for the growth with HCC-2998 colon and with KM12 colon were 66% (inactive) and 38.1% (inactive), respectively.

On to `Cc1ccc(-c2nc3nc(-c4ccccc4)nc(N4CCCNCC4)c3o2)cc1`, for which the growth in the assay with T-47D breast was -45% (active); in the assay on BT-549 breast it was 18% (inactive); in the assay on MDA-MB-435 melanoma, -83.1% (active); in the assay with SW-620 colon, -57.5% (active); in the assay with MCF7 breast, -78.4% (active); with HCT-116 colon it was -71.4% (active). Further, the growth was -74.9% (active) in the assay on HCC-2998 colon and -92.3% (active) with KM12 colon.

As for `CN(Cc1ccccc1)c1nc(Cl)c(C2CC(c3ccc(F)cc3)=NN2C=O)s1` (stereo not given), the growth is 85.5% (inactive) in the assay with T-47D breast; 113% (inactive) in the assay on BT-549 breast; 96.8% (inactive) with MDA-MB-435 melanoma; 101% (inactive) in the assay with SW-620 colon; 86.7% (inactive) in the assay with MCF7 breast; 86.9% (inactive) in the assay with HCT-116 colon. Moreover, the growth with HCC-2998 colon is 95.4% (inactive); in the assay with KM12 colon, 93.2% (inactive).
